# In PubChem BioAssay (EPA / NIEHS):
# Activity calls are given as the source filed them. The calls were made as follows: active = hit-call score of the fitted dose curve at least 0.9, where 1 is the maximum; inactive = score below 0.9.
# Assay: IUF_NPC2c_oligodendrocyte_migration_120hr: Leibniz Research Institute for Environmental Medicine (IUF) 120-hour Neural Progenitor Cell Migration Assay for Oligodendrocyte Migration (NPC2c) (AID 2284297);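 also: O4-positive oligodendrocyte migration distance divided by radial glia migration distance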
# Summary of the method: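 hNPC spheres (GW 16-19 cortex), PDL/laminin, DMEM/F12 3:1 + 1% N2, 37C. Dosing day 0–5, half feed day 3, DMSO ≤0.1%. Fixed 120 h; O4 ICC + Hoechst, HCI. Readout: mean oligodendrocyte distance from sphere edge / radial glia distance.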
SMILES,outcome,AC50
C[n+]1ccc(-c2cc[n+](C)cc2)cc1,inactive,
C/C(=C/C=C/[C@@H](C)C(=O)O)[C@H]1CN[C@H](C(=O)O)[C@H]1CC(=O)O,inactive,
CP(=O)(O)CCC(N)C(=O)O (configuration not stated),inactive,
[O-][Cl+3]([O-])([O-])O,inactive,
CCOP(=S)(OCC)SCS(=O)C(C)(C)C (configuration not stated),inactive,
C[n+]1ccc(-c2ccccc2)cc1,inactive,
Cn1nc(C(F)(F)F)c(CS(=O)(=O)C2=NOC(C)(C)C2)c1OC(F)F,inactive,
CC1(C)C(C=C(Cl)c2ccc(Cl)cc2)C1C(=O)OC(C#N)c1ccc(F)c(Oc2ccccc2)c1 (configuration not stated),inactive,
CCOP(=O)(Oc1cnc(C(C)(C)C)nc1)OC(C)C (configuration not stated),inactive,
CC1(C)[C@H](C=C(Cl)Cl)[C@H]1C(=O)OCc1c(F)c(F)cc(F)c1F,inactive,
CC(=O)[O-].CC(=O)[O-].O.O.O.[Pb+2],inactive,
CC1(C)C(C=C(Cl)Cl)C1C(=O)O[C@H](C#N)c1cccc(Oc2ccccc2)c1 (some centres not stated),inactive,
CCOP(=O)(OCC)OC(Cl)C(Cl)(Cl)Cl (configuration not stated),inactive,
CCOP(=O)(OCC)SCSC(C)(C)C,inactive,
CC1(C)[C@@H](C=C(Cl)Cl)[C@@H]1C(=O)O[C@@H](C#N)c1ccc(F)c(Oc2ccccc2)c1,inactive,
COP(=O)(OC)SCN1C(=O)c2ccccc2C1=O,inactive,
CC(=O)[O-].[Tl+],,59.4 µM (active)
